Measurements taken from PubChem BioAssay AID1851 (National Center for Advancing Translational Sciences (NCATS), 2009).
Among all 16,000 compounds or so, about 4,000 (25%) were called active. Another 26% or so got no clear call; they are omitted. The call rests on the fitted dose curve; in most records, active means well fitted curve in the direction sought with a large enough effect; inconclusive means small, poorly fitted or top-dose-only effect, or effect the other way; inactive means no such curve, though single readings can be large or run the other way. These entries were drawn from the full list.

The compounds below were run against Cytochrome P450 2C9 (Homo sapiens) (UniProt P11712) (assay: Cytochrome panel assay with activity outcomes). Settings: recombinant CYP, pro-luciferin dealkylation, luminescence, p450-cyp2c9; series mostly up to 57.1 µM; activity, negative = inhibition: at the top concentration.
Cytochrome P450 2C9 (Homo sapiens), sequence (P11712 whole entry, looked up): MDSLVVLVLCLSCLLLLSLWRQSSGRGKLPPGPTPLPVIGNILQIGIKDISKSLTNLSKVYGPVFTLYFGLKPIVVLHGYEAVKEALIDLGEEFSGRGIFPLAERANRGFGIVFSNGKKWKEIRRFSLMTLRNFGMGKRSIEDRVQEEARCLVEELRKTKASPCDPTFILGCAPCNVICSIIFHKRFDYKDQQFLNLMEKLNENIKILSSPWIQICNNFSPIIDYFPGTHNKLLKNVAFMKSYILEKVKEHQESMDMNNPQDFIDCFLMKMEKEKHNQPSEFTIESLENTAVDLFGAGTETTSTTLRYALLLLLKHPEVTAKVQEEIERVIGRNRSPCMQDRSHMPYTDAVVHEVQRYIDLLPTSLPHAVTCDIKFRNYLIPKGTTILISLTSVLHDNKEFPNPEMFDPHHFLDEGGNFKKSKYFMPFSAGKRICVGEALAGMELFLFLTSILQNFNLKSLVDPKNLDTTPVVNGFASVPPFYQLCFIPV
On the % scale 0 is the no-effect control and ±100 the full control effect.

Structure (SMILES)	AC50	activity, negative = inhibition
NNC(=O)[C@@H](O)[C@H](O)[C@H](O)CO		-4.21% [at 11.4 µM] (inactive)
COC(=O)[C@@]1(Cc2ccccc2)[C@H]2c3cc(C(=O)N4CCCC4)n(Cc4ccc(O)c(OC)c4)c3C[C@H]2CN1C(=O)c1ccccc1	2.51 µM (active)	
O=C(NCC1CCCO1)c1ccc2c(=O)n(Cc3ccco3)c(SCC(=O)N3CCCC3)nc2c1 (configuration not stated)	2.24 µM (active)	
O=C(Nc1ccccc1)N1CCCC2(CCN(S(=O)(=O)c3ccccc3)CC2)C1	10 µM (active)	
CCOC(=O)N1CCN(C(=O)c2ccc(NC(C)=O)cc2)CC1		-29.4% (inactive)
O=C(Oc1ccccc1)N1CCC2(CC1)CCN(c1cccc(-c3ccccc3)c1)CC2		-2.21% (inactive)
CNc1ncnc2ccc(-c3cccc(OC)c3)cc12	0.501 µM (active)	
CCCCC(=O)Nc1cc(OCC)c(NC(=O)c2ccccc2[N+](=O)[O-])cc1OCC		-12.6% (inactive)
Cc1cc(C)n2nc(SCN3C(=O)c4ccccc4C3=O)nc2n1		-0.785% (inactive)
COc1ccc(C(C(=O)NC2CCCC2)N(Cc2ccc(F)cc2)C(=O)c2ccn[nH]2)cc1OC (configuration not stated)		-29.6% (inactive)
COc1cc([C@@H](O)CO)ccc1OS(=O)(=O)O		-22.5% (inactive)
COc1ccc(CCNC(=O)Cn2cnc3c2c(=O)n(C)c(=O)n3C)cc1OC		-21% (inactive)
COCCNc1nc(-c2ccccc2CN(C)C)nc2ccccc12		1.68% [at 2.29 µM] (inactive)
Cc1ccccc1-c1cc(N(C)C)ncn1		9.36% [at 2.29 µM] (inactive)
COc1ccc(/C=C2\N=C(SC)N(C)C2=O)cc1	25.1 µM (active)	
O=C(O)CN1CCN(Cc2ccccc2Cl)C1=O		-29.3% (inactive)
Clc1ncccc1-c1nc2ccccc2n1Cc1ccccc1	15.8 µM (active)	
COc1ccc(-n2c(=O)c(-c3cn(C)c4ccccc34)nc3cnc(OC)nc32)cc1		-6.46% (inactive)
CC[C@H](C)[C@@H]1O[C@]2(CC[C@@H]1C)C[C@H]1C[C@H](CC=C(C)[C@@H](O[C@H]3C[C@H](OC)[C@H](O[C@H]4C[C@H](OC)[C@H](O)[C@H](C)O4)[C@H](C)O3)[C@@H](C)C=CC=C3CO[C@@H]4[C@@H](O)C(C)=C[C@H](C(=O)O1)[C@@]34O)O2		-17.5% (inactive)
O=C(O)c1nnsc1COCc1ccccc1		-2.96% [at 11.4 µM] (inactive)
CCOC(=O)c1ccccc1NC(=O)CSc1cccc[n+]1[O-]		2.23% (inactive)
N=c1nc(N)nc(N)n1-c1ccc(S(N)(=O)=O)cc1		-1.26% [at 11.4 µM] (inactive)
CC(=O)N1CCC2(CC1)CN(C(=O)Nc1cccc(C#N)c1)C2		-2.07% (inactive)
COc1cccc(/C=N/n2nnc3c(cnn3-c3ccccc3)c2=O)c1		1.29% (inactive)

Structure (SMILES)	AC50	activity, negative = inhibition
CCC(O)CNc1nc(-n2nc(C)cc2C)nc2sc3c(c12)CC(C)(C)OC3 (configuration not stated)	14.1 µM (active)	
S=C(NCc1ccco1)N1CCN(C(c2ccccc2)c2ccccc2)CC1	3.16 µM (active)	
O=C(NNC(=O)c1cccnc1)Nc1cccc2ccccc12		-16.4% (inactive)
O=C(Nc1cccc(C(F)(F)F)c1)N(Cc1ccc(Cl)cc1)CC(O)C(F)(F)F (configuration not stated)	8.91 µM (active)	
CCN(CC)CC[n+]1ccc2c(C)c3[nH]c4ccccc4c3c(C)c2c1		3.85% [at 11.4 µM] (inactive)
Cc1cc(C)c(-c2cc([C@H](C)O/N=C\[C@@H](C)[C@H](OCc3ccccc3)C(C)C)on2)c(C)c1		-7.67% [at 11.4 µM] (inactive)
Cc1ccc(S(=O)(=O)CCC(=O)Nc2nc3c(s2)CCCC3)cc1	1.12 µM (active)	
Cc1ccc(Nc2ncccc2C(=O)NCc2cccs2)c(C)c1	15.8 µM (active)	
CC(=O)N1CCC2(CCCN(c3ccccn3)C2)CC1		1.68% (inactive)
CCNc1ncc2nc(-c3ccc(OC)cc3)c(=O)n(Cc3cccc(OC)c3)c2n1		-9.5% (inactive)
COC(=O)[C@H](C)NC(=O)[C@@H](C)CO		10.7% [at 11.4 µM] (inactive)
COc1ccc(C(C(=O)Nc2ccc(F)cc2)N(C(=O)Cn2nnc3ccccc32)C2CC2)cc1 (configuration not stated)	12.6 µM (active)	
Cn1cccc1C(=O)N1CCC2(CC1)CCN(c1ncccn1)CC2		5.06% (inactive)
Nc1nc(Nc2ccccc2)nc2c1ncn2[C@@H]1O[C@@H](CO)[C@H](O)[C@@H]1O		-3.52% (inactive)
COCCCNC(=O)CCC(=O)Nc1ccc2nc(N3CCOCC3)cc(C)c2c1		-26.7% (inactive)
CC(C)C(=O)N/N=C/c1ccc(OCc2ccccc2)cc1		-7.85% (inactive)
COCC(=O)N1CCC2(CC1)CN(C(=O)Nc1ccc(OC)cc1)C2		-5.72% (inactive)
COc1ccccc1-c1ccc2ncnc(NCc3cccnc3)c2c1		-19.3% [at 2.29 µM] (inactive)
COC(=O)c1sccc1NC(=O)CSc1cc(Cl)ccc1Cl	7.08 µM (active)	
CCN1CNC(=S)N(c2cc(C)ccc2C)C1		0.18% (inactive)
CCNC(=S)NNC(=O)c1cc(C2CC2)nc2ccccc12	2 µM (active)	
CCCC(=O)NNC(=O)Nc1ccccc1		-2.98% (inactive)
CCCCc1c2ccccc2nc2[nH]c3ccccc3c12		-11.5% (inactive)
